# The supplement of paper PMC8728848
# The sample as a whole holds a higher share of the strongest signals than the screen did.
# Key:
# Assay in all cases: glycan array binding signal (z-score within array); higher = stronger binding
# Conditions in all cases: glycan notation: IUPAC condensed, linker removed; mutation: N288D, K313I
# [1] = target: GlcNAc(b1-2)[GlcNAc(b1-4)]Man(a1-3)[GlcNAc(b1-4)][GlcNAc(b1-2)[GlcNAc(b1-6)]Man(a1-6)]Man(b1-4)GlcNAc(b1-4)[Fuc(a1-6)]GlcNAc
# Method in brief: (§1)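 Glycan array binding is given as a within-array Z-score, which can be read as non-binding when negative. The arrays, 3228 of them, came from the Consortium for Functional Glycomics database and were retained only where the protein sequence was available. Z-scores were averaged across arrays of the same protein sequence at different concentrations or buffers and across linkers.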
# [2] = target: GlcNAc(b1-2)[GlcNAc(b1-6)]Man(a1-6)[GlcNAc(b1-2)Man(a1-3)]Man(b1-4)GlcNAc(b1-4)GlcNAc
# Method in brief: as §1
# [3] = target: GlcNAc(b1-2)[GlcNAc(b1-6)]Man(a1-6)[GlcNAc(b1-4)][GlcNAc(b1-2)Man(a1-3)]Man(b1-4)GlcNAc(b1-4)GlcNAc
# Method in brief: as §1
# [4] = target: GlcNAc(b1-3)Gal(b1-4)GlcNAc
# Method in brief: as §1
# [5] = target: GlcNAc(b1-3)Gal(b1-4)GlcNAc(b1-2)[GlcNAc(b1-3)Gal(b1-4)GlcNAc(b1-6)]Man(a1-6)[GlcNAc(b1-3)Gal(b1-4)GlcNAc(b1-2)Man(a1-3)]Man(b1-4)GlcNAc(b1-4)GlcNAc
# Method in brief: as §1
# [6] = target: GlcNAc(b1-3)Gal(b1-4)GlcNAc(b1-3)Gal(b1-4)GlcNAc(b1-2)[GlcNAc(b1-3)Gal(b1-4)GlcNAc(b1-3)Gal(b1-4)GlcNAc(b1-6)]Man(a1-6)[GlcNAc(b1-3)Gal(b1-4)GlcNAc(b1-3)Gal(b1-4)GlcNAc(b1-2)Man(a1-3)]Man(b1-4)GlcNAc(b1-4)[Fuc(a1-6)]GlcNAc
# Method in brief: as §1
# [7] = target: GlcNAc(b1-3)Gal(b1-4)GlcNAc(b1-3)Gal(b1-4)GlcNAc(b1-3)Gal(b1-4)GlcNAc(b1-2)[GlcNAc(b1-3)Gal(b1-4)GlcNAc(b1-3)Gal(b1-4)GlcNAc(b1-3)Gal(b1-4)GlcNAc(b1-6)]Man(a1-6)[GlcNAc(b1-3)Gal(b1-4)GlcNAc(b1-3)Gal(b1-4)GlcNAc(b1-3)Gal(b1-4)GlcNAc(b1-2)Man(a1-3)]Man(b1-4)GlcNAc(b1-4)[Fuc(a1-6)]GlcNAc
# Method in brief: as §1
# [8] = target: GlcNAc(b1-3)Gal(b1-4)GlcNAc(b1-3)Gal(b1-4)GlcNAc(b1-3)Gal(b1-4)GlcNAc(b1-3)Gal(b1-4)GlcNAc(b1-2)Man(a1-3)[GlcNAc(b1-3)Gal(b1-4)GlcNAc(b1-3)Gal(b1-4)GlcNAc(b1-3)Gal(b1-4)GlcNAc(b1-3)Gal(b1-4)GlcNAc(b1-2)Man(a1-6)]Man(b1-4)GlcNAc(b1-4)[Fuc(a1-6)]GlcNAc
# Method in brief: as §1
# [9] = target: GlcNAc(b1-3)Gal(b1-4)GlcNAc(b1-6)[GlcNAc(b1-3)]Gal(b1-4)GlcNAc
# Method in brief: as §1
# GlcNAc(b1-3)GalNAc = target: GlcNAc(b1-3)GalNAc
# Method in brief: as §1
# [10] = target: GlcNAc(b1-3)[GlcNAc(b1-6)]Gal(b1-4)GlcNAc
# Method in brief: as §1
# Kdn(a2-3)Gal(b1-3)GlcNAc = target: Kdn(a2-3)Gal(b1-3)GlcNAc
# Method in brief: as §1
# [11] = target: Neu5Ac(a2-3)Gal(b1-3)GlcNAc(b1-6)GalNAc
# Method in brief: as §1
# [12] = target: Neu5Ac(a2-3)Gal(b1-3)[Fuc(a1-4)]GlcNAc(b1-3)Gal(b1-3)[Fuc(a1-4)]GlcNAc
# Method in brief: as §1
# [13] = target: Neu5Ac(a2-3)Gal(b1-3)[Neu5Ac(a2-6)]GlcNAc(b1-3)[Fuc(a1-3)[Gal(b1-4)]GlcNAc(b1-6)]Gal(b1-4)Glc
# Method in brief: as §1
# [14] = target: Neu5Ac(a2-3)Gal(b1-4)GlcNAc(b1-6)GalNAc
# Method in brief: as §1
# [15] = target: Neu5Ac(a2-3)Gal(b1-4)GlcNAc6S
# Method in brief: as §1
# [16] = target: Neu5Ac(a2-3)Gal(b1-4)[Fuc(a1-3)]GlcNAc(b1-2)Man
# Method in brief: as §1
# [17] = target: Neu5Ac(a2-3)Gal(b1-4)[Fuc(a1-3)]GlcNAc(b1-3)Gal
# Method in brief: as §1
# [18] = target: Neu5Ac(a2-3)Gal(b1-4)[Fuc(a1-3)]GlcNAc(b1-3)GalNAc
# Method in brief: as §1
# [19] = target: Neu5Ac(a2-6)Gal(b1-4)GlcNAc(b1-2)Man(a1-6)[GlcNAc(b1-2)Man(a1-3)]Man(b1-4)GlcNAc(b1-4)GlcNAc
# Method in brief: as §1
# [20] = target: Neu5Ac(a2-6)Gal(b1-4)GlcNAc(b1-2)Man(a1-6)[Man(a1-3)]Man(b1-4)GlcNAc(b1-4)GlcNAc
# Method in brief: as §1
# [21] = target: Neu5Ac(a2-6)Gal(b1-4)GlcNAc(b1-3)Gal(b1-4)GlcNAc(b1-6)[Gal(b1-3)]GalNAc
# Method in brief: as §1
# [22] = target: Neu5Ac(a2-6)Gal(b1-4)GlcNAc(b1-6)GalNAc
# Method in brief: as §1
# [23] = target: Neu5Ac(a2-8)Neu5Ac(a2-8)Neu5Ac(a2-8)Neu5Ac(a2-3)[GalNAc(b1-4)]Gal(b1-4)Glc
# Method in brief: as §1
# Neu5Ac(b2-6)GalNAc = target: Neu5Ac(b2-6)GalNAc
# Method in brief: as §1
# [24] = target: Neu5Ac9Ac(a2-3)Gal(b1-4)GlcNAc
# Method in brief: as §1
binder,measurement,setting,value
"Langerin (Homo sapiens), Q9UJ71 (protein) STLNAQIPELKSDLEKASALNTKIRALQGSLENMSKLLKRQNDILQVVSQGWKYFKGNFYYFSLIPKTWYSAEQFCVSRNSHLTSVTSESEQEFLYKTAGGLIYWIGLTKAGMEGDWSWVDDTPFNKVQSARFWIPGEPNDAGNNEHCGNIKAPSLQAWNDAPCDITFLFICKRPYVPSEP",glycan array binding signal (z-score),[1],1.91
same,glycan array binding signal (z-score),[2],-0.239
same,glycan array binding signal (z-score),[3],0.046
same,glycan array binding signal (z-score),[4],1.72
same,glycan array binding signal (z-score),[5],2.14
same,glycan array binding signal (z-score),[6],16.7
same,glycan array binding signal (z-score),[7],0.284
same,glycan array binding signal (z-score),[8],2.34
same,glycan array binding signal (z-score),[9],5.4
same,glycan array binding signal (z-score),GlcNAc(b1-3)GalNAc,-0.205
same,glycan array binding signal (z-score),[10],4.87
same,glycan array binding signal (z-score),Kdn(a2-3)Gal(b1-3)GlcNAc,-0.115
same,glycan array binding signal (z-score),[11],-0.092
same,glycan array binding signal (z-score),[12],-0.088
same,glycan array binding signal (z-score),[13],-0.298
same,glycan array binding signal (z-score),[14],-0.165
same,glycan array binding signal (z-score),[15],-0.294
same,glycan array binding signal (z-score),[16],-0.159
same,glycan array binding signal (z-score),[17],-0.338
same,glycan array binding signal (z-score),[18],0.034
same,glycan array binding signal (z-score),[19],-0.278
same,glycan array binding signal (z-score),[20],-0.187
same,glycan array binding signal (z-score),[21],-0.179
same,glycan array binding signal (z-score),[22],0.078
same,glycan array binding signal (z-score),[23],-0.254
same,glycan array binding signal (z-score),Neu5Ac(b2-6)GalNAc,-0.196
same,glycan array binding signal (z-score),[24],-0.434
